Source: PubChem BioAssay AID1159580 (chemical genetic matrix, 2015)
Among all 5,500 compounds or so, about 2,000 (36%) were called active. Not shown: some 18% with an inconclusive outcome. No stated cut-off is given here; in the data, active means normalized growth mostly below about 0.91 (no sharp cut-off); inconclusive means no clear call, values can overlap the other calls; inactive means mostly above about 0.92. This is one part of the list.

Test: chemical genetic growth profiling, strain panel (AID 1159580);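 further: tested at 20 µM; growth read once vehicle control cultures reached saturation at 30 °C; 1 = growth at the plate median or of vehicle wells; lower values mean less growth of the strain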
Conditions: S. cerevisiae deletion strains, growth OD
[1] = locus YDR150W, strain NUM1, active compounds read low
[2] = locus YGR078C, strain PAC10, active compounds read low
[3] = locus YJR075W, strain HOC1, active compounds read low
[4] = locus YMR263W, strain SAP30, active compounds read low

Measured: normalized growth

OC[C@H]1O[C@@H](n2cnc3c(NCCc4ccccc4)ncnc32)C(O)[C@H]1O (some centres undefined)
inactive: locus YAL040C, strain CLN3, active compounds read low 0.979 | locus YCL061C, strain MRC1 (second series), active compounds read low 0.999 | [1] 0.993 | locus YDR363W, strain ESC2, active compounds read low 0.954 | locus YER002W, strain NOP16, active compounds read low 1.02 | [2] 0.996 | [3] 0.993 | [4] 0.998 | locus YMR307W, strain GAS1, active compounds read low 0.997 | locus YNL128W, strain TEP1, active compounds read low 0.989 | locus YNL175C, strain NOP13, active compounds read low 0.991 | locus YNL197C, strain WHI3, active compounds read low 0.991 | locus YNL224C, strain SQS1, active compounds read low 1.01 | locus YOR083W, strain WHI5 (second series), active compounds read low 0.997

Cc1cc(C)c(I)c(C)c1
inactive: locus YAL013W, strain DEP1, active compounds read low 1 | locus YBR229C, strain ROT2, active compounds read low 1.02 | locus YDL101C, strain DUN1, active compounds read low 0.987 | [1] 0.984 | locus YEL061C, strain CIN8, active compounds read low 1.05 | [2] 0.995 | locus YHR030C, strain SLT2, active compounds read low 1.12 | locus YHR087W, strain rtc3, active compounds read low 1.09 | locus YJR043C, strain POL32, active compounds read low 1.01 | [3] 1.02 | locus YKL190W, strain CNB1, active compounds read low 0.99 | locus YLR039C, strain RIC1, active compounds read low 1.05 | locus YLR058C, strain SHM2 (second series), active compounds read low 1.02 | locus YLR085C, strain ARP6, active compounds read low 1.01 | locus YLR262C, strain YPT6, active compounds read low 1.05 | locus YML094W, strain GIM5, active compounds read low 1.02 | locus YMR219W, strain ESC1, active compounds read low 1.01 | [4] 1.02 | locus YNL153C, strain GIM3, active compounds read low 0.999 | locus YNL298W, strain CLA4 (second series), active compounds read low 1.04 | locus YNL322C, strain KRE1, active compounds read low 1 | locus YNR030W, strain Alg12, active compounds read low 1.03 | locus YPL055C, strain LGE1, active compounds read low 1.02 | locus YPL241C, strain CIN2, active compounds read low 1.02 | locus YPR135W, strain CTF4, active compounds read low 0.963
